± gives the standard deviation of the averaged measurements.
How the values were obtained:
Assay in all cases: promoter activity interaction Z-score (Lux/OD deviation from empty-vector control); higher = stronger promoter induction by the compound
[1] = tested on: E. coli BW25113 acrABp lux reporter
In short: (§1)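 E. coli BW25113 luxCDABE reporter strains grew at 37°C in 40 µl LB Lennox in 384-well plates, with OD600 and luminescence read every 30 min for 12 h. After integration over 0–8 h for wild type or 1–9 h for deletion strains, wells under 10% of the median growth value were removed. Each score is the Z-transformed residual of growth-normalised luminescence fitted against a control.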

[2] = tested on: E. coli BW25113 marRABp lux reporter
In short: as §1

[3] = tested on: E. coli BW25113 micFp lux reporter
In short: as §1

[4] = tested on: E. coli BW25113 ompFp lux reporter
In short: as §1

[5] = tested on: E. coli BW25113 robp lux reporter
In short: as §1

[6] = tested on: E. coli BW25113 soxSp lux reporter
In short: as §1

[7] = tested on: E. coli BW25113 tolCp lux reporter
In short: as §1

[8] = 9.8 µg/ml, genetic background: wild type
[9] = 9.8 µg/ml, genetic background: ΔmarA
[10] = 9.8 µg/ml, genetic background: Δrob
[11] = 9.8 µg/ml, genetic background: ΔsoxS
[12] = 19.5 µg/ml, genetic background: wild type
[13] = 19.5 µg/ml, genetic background: ΔmarA
[14] = 19.5 µg/ml, genetic background: Δrob
[15] = 19.5 µg/ml, genetic background: ΔsoxS
[16] = 39 µg/ml, genetic background: wild type
[17] = 39 µg/ml, genetic background: ΔmarA
[18] = 39 µg/ml, genetic background: Δrob
[19] = 39 µg/ml, genetic background: ΔsoxS

## c1ccc(-c2ccccn2)nc1 [2-2-Bipyridyl]
[1]; [8]
  promoter activity interaction Z-score: -0.38 ± 0.11
[1]; [9]
  promoter activity interaction Z-score: -0.262 ± 0.49
[1]; [10]
  promoter activity interaction Z-score: -0.666 ± 0.24
[1]; [11]
  promoter activity interaction Z-score: -0.339 ± 0.48
[1]; [12]
  promoter activity interaction Z-score: -0.678 ± 0.23
[1]; [13]
  promoter activity interaction Z-score: 0.0964 ± 1.5
[1]; [14]
  promoter activity interaction Z-score: -0.696 ± 0.048
[1]; [15]
  promoter activity interaction Z-score: -0.763 ± 0.36
[1]; [16]
  promoter activity interaction Z-score: -0.446 ± 0.45
[1]; [17]
  promoter activity interaction Z-score: 1.4 ± 0.6
[1]; [18]
  promoter activity interaction Z-score: -0.276 ± 0.72
[1]; [19]
  promoter activity interaction Z-score: -0.305 ± 0.33
[2]; [8]
  promoter activity interaction Z-score: 0.799 ± 0.78
[2]; [9]
  promoter activity interaction Z-score: 0.4 ± 0.48
[2]; [10]
  promoter activity interaction Z-score: -0.042 ± 0.093
[2]; [11]
  promoter activity interaction Z-score: -0.2756 ± 0.0019
[2]; [12]
  promoter activity interaction Z-score: 0.288 ± 0.12
[2]; [13]
  promoter activity interaction Z-score: 0.637 ± 0.14
[2]; [14]
  promoter activity interaction Z-score: -0.32 ± 0.14
[2]; [15]
  promoter activity interaction Z-score: -0.0307 ± 0.0061
[2]; [16]
  promoter activity interaction Z-score: 2.32 ± 0.13
[2]; [17]
  promoter activity interaction Z-score: 2.22 ± 0.2
[2]; [18]
  promoter activity interaction Z-score: 1.59 ± 0.24
[2]; [19]
  promoter activity interaction Z-score: 1.67 ± 0.33
[3]; [8]
  promoter activity interaction Z-score: 0.412 ± 0.33
[3]; [9]
  promoter activity interaction Z-score: 0.243 ± 0.14
[3]; [10]
  promoter activity interaction Z-score: 0.0359 ± 0.019
[3]; [11]
  promoter activity interaction Z-score: 0.7191 ± 0.0054
[3]; [12]
  promoter activity interaction Z-score: 1.15 ± 0.4
[3]; [13]
  promoter activity interaction Z-score: 0.622 ± 0.29
[3]; [14]
  promoter activity interaction Z-score: 0.498 ± 0.0061
[3]; [15]
  promoter activity interaction Z-score: 3.01 ± 0.73
[3]; [16]
  promoter activity interaction Z-score: 5.52 ± 0.58
[3]; [17]
  promoter activity interaction Z-score: 0.943 ± 0.12
[3]; [18]
  promoter activity interaction Z-score: 7.21 ± 1.5
[3]; [19]
  promoter activity interaction Z-score: 9.5118 ± 0.00024
[4]; [8]
  promoter activity interaction Z-score: -0.0949 ± 0.034
[4]; [9]
  promoter activity interaction Z-score: -0.555 ± 0.58
[4]; [10]
  promoter activity interaction Z-score: -0.389 ± 0.39
[4]; [11]
  promoter activity interaction Z-score: -0.351 ± 0.17
[4]; [12]
  promoter activity interaction Z-score: -0.745 ± 0.54
[4]; [13]
  promoter activity interaction Z-score: -0.948 ± 0.58
[4]; [14]
  promoter activity interaction Z-score: -0.682 ± 0.16
[4]; [15]
  promoter activity interaction Z-score: -0.195 ± 0.78
[4]; [16]
  promoter activity interaction Z-score: -1.5 ± 0.86
[4]; [17]
  promoter activity interaction Z-score: -1.52 ± 0.45
[4]; [18]
  promoter activity interaction Z-score: -0.777 ± 0.2
[4]; [19]
  promoter activity interaction Z-score: 0.325 ± 1.2
[5]; [8]
  promoter activity interaction Z-score: -0.0517 ± 0.47
[5]; [9]
  promoter activity interaction Z-score: 0.352 ± 0.77
[5]; [10]
  promoter activity interaction Z-score: -0.375 ± 0.059
[5]; [11]
  promoter activity interaction Z-score: -0.326 ± 0.77
[5]; [12]
  promoter activity interaction Z-score: -0.772 ± 0.88
[5]; [13]
  promoter activity interaction Z-score: 0.322 ± 0.12
[5]; [14]
  promoter activity interaction Z-score: -0.387 ± 0.49
[5]; [15]
  promoter activity interaction Z-score: -0.7 ± 0.084
[5]; [16]
  promoter activity interaction Z-score: -0.663 ± 1
[5]; [17]
  promoter activity interaction Z-score: 0.193 ± 0.17
[5]; [18]
  promoter activity interaction Z-score: 0.111 ± 0.013
[5]; [19]
  promoter activity interaction Z-score: 1.63 ± 3.1
[6]; [8]
  promoter activity interaction Z-score: 0.0863 ± 0.015
[6]; [9]
  promoter activity interaction Z-score: 0.104 ± 0.016
[6]; [10]
  promoter activity interaction Z-score: -0.0121 ± 0.077
[6]; [11]
  promoter activity interaction Z-score: -0.208 ± 0.27
[6]; [12]
  promoter activity interaction Z-score: -0.706 ± 0.15
[6]; [13]
  promoter activity interaction Z-score: -0.407 ± 0.018
[6]; [14]
  promoter activity interaction Z-score: -0.63 ± 0.12
[6]; [15]
  promoter activity interaction Z-score: -0.64 ± 0.078
[6]; [16]
  promoter activity interaction Z-score: -1.84 ± 0.052
[6]; [17]
  promoter activity interaction Z-score: -1.08 ± 0.22
[6]; [18]
  promoter activity interaction Z-score: -1.495 ± 0.0068
[6]; [19]
  promoter activity interaction Z-score: -1.14 ± 0.73
[7]; [8]
  promoter activity interaction Z-score: -0.433 ± 0.08
[7]; [9]
  promoter activity interaction Z-score: -0.587 ± 0.68
[7]; [10]
  promoter activity interaction Z-score: -0.425 ± 0.56
[7]; [11]
  promoter activity interaction Z-score: 0.264 ± 0.45
[7]; [12]
  promoter activity interaction Z-score: -1.32 ± 0.36
[7]; [13]
  promoter activity interaction Z-score: -0.963 ± 0.81
[7]; [14]
  promoter activity interaction Z-score: -0.8 ± 0.27
[7]; [15]
  promoter activity interaction Z-score: -0.588 ± 0.17
[7]; [16]
  promoter activity interaction Z-score: -0.831 ± 0.2
[7]; [17]
  promoter activity interaction Z-score: -1.07 ± 0.4
[7]; [18]
  promoter activity interaction Z-score: 0.715 ± 0.83
[7]; [19]
  promoter activity interaction Z-score: 1.8 ± 1.5
